Laboratory results reported in the supplement of paper PMC10849652.
Targets with a hit are over-represented here; the source holds about 8,800 in all. About 0.5% of all pairs of compound and target were hits.

Tests used:
Test in all cases: log2 fold change, soluble protein after heating vs DMSO (PISA); higher = thermal stabilisation; K562 lysate, 10 uM; active = over 0.2 and 3.5 SD of the protein, either way, in both replicates (recomputed)
[1] = compound: C1=CC=C(C=C1)[C@H](COC2=CC3=C(C=C2)NC(=O)N3)NC(=O)C4=CC=CN(C4=O)CC5=CC(=C(C=C5)F)F
Procedure, shortened: (§1)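 Dounce homogenisation of K562 pellets in PBS pH 7.4 with 1 mM MgCl2 produced a crude extract, used at 1 mg/mL protein. Exposure to 10 μM compound lasted 30 min, and aliquots were then heated for 3 min across 48°C-58°C, pooled and brought to 0.5% NP-40 at 4°C. The supernatant after 21,000xg for 90 min was quantified by TMTpro 16plex LC-MS/MS with channel sums equalised. Duplicate values are given as log-two fold change in thermal stability relative to solvent controls.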

[2] = compound: CC1=C(SC2=C1C(=N[C@H](C3=NN=C(N32)C)CC(=O)N)C4=CC=C(C=C4)Cl)C
Procedure, shortened: as §1

[3] = compound: CC1=C2C(=CC=C1)N=C(N(C2=O)C3=CC=CC=C3C)CN4C=NC5=C(N=CN=C54)N
Procedure, shortened: as §1

[4] = compound: Cc1sc2c(c1C)C(c1ccc(Cl)cc1)=N[C@@H](CC(=O)OC(C)(C)C)c1nnc(C)n1-2
Procedure, shortened: as §1

[5] = compound: c1ccc([C@@H]2C[C@H]2NC2CCNCC2)cc1
Procedure, shortened: as §1

Measured: log2 fold change

HMGN4 (UniProt O00479)
inactive: [1] -0.137 | [2] -0.395 | [3] -0.186 | [4] 0.297 | [5] 0.513

GNB4 (UniProt Q9HAV0)
Chain of UniProt Q9HAV0 (Q9HAV0 whole entry, looked up): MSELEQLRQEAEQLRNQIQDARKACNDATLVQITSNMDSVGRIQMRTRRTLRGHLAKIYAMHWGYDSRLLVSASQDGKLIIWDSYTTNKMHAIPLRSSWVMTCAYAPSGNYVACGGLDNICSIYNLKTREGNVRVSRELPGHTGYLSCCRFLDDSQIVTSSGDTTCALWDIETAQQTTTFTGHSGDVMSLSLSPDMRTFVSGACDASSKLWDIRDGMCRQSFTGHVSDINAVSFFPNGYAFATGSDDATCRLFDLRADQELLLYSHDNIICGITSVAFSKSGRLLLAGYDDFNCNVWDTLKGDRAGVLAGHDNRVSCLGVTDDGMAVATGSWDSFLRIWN
inactive: [1] 0.162 | [2] -0.074 | [4] 0.031 | [5] -0.05

GORASP1 (UniProt Q9BQQ3)
Chain of UniProt Q9BQQ3 (Q9BQQ3 whole entry, looked up): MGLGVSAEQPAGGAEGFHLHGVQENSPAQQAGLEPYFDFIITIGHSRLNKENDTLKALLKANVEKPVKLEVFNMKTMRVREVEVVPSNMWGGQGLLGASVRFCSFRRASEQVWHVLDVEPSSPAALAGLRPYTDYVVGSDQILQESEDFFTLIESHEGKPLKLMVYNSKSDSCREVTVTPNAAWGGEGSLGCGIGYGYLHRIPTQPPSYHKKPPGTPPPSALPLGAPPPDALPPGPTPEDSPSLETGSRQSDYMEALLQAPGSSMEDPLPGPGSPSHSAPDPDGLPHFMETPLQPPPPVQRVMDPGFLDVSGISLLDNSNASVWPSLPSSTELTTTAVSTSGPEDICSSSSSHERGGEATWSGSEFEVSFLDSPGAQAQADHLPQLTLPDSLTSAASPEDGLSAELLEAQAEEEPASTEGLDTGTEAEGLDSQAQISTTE
inactive: [3] -0.049 | [4] -0.031 | [5] 0.042

GYPA, A0A2R8Y7F9
inactive: [1] -0.088 | [2] -0.151 | [5] -0.163

GPN2 (UniProt Q9H9Y4)
Chain of UniProt Q9H9Y4 (Q9H9Y4 whole entry, looked up): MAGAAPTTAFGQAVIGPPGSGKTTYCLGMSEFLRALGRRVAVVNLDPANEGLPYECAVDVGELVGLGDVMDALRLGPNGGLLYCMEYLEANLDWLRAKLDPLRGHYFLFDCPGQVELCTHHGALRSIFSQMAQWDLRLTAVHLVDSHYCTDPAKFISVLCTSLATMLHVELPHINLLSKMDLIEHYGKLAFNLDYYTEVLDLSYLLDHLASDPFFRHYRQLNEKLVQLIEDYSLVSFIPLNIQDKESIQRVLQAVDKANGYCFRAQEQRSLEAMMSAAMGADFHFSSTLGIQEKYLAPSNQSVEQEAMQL
inactive: [3] 0.07 | [4] 0.057 | [5] -0.034

HMGA1 isoform 2 (UniProt P17096)
Chain of UniProt P17096 (P17096 whole entry, looked up): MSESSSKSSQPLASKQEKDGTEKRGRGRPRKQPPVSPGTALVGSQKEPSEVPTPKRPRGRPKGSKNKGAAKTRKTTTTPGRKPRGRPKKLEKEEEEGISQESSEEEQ
inactive: [4] 0.055 | [5] 0.419

HSPA8 (UniProt E9PN89)
inactive: [1] 0.003 | [2] 0.044 | [4] -0.219 | [5] -0.393

JAK3 (UniProt P52333)
Chain of UniProt P52333 (P52333 whole entry, looked up): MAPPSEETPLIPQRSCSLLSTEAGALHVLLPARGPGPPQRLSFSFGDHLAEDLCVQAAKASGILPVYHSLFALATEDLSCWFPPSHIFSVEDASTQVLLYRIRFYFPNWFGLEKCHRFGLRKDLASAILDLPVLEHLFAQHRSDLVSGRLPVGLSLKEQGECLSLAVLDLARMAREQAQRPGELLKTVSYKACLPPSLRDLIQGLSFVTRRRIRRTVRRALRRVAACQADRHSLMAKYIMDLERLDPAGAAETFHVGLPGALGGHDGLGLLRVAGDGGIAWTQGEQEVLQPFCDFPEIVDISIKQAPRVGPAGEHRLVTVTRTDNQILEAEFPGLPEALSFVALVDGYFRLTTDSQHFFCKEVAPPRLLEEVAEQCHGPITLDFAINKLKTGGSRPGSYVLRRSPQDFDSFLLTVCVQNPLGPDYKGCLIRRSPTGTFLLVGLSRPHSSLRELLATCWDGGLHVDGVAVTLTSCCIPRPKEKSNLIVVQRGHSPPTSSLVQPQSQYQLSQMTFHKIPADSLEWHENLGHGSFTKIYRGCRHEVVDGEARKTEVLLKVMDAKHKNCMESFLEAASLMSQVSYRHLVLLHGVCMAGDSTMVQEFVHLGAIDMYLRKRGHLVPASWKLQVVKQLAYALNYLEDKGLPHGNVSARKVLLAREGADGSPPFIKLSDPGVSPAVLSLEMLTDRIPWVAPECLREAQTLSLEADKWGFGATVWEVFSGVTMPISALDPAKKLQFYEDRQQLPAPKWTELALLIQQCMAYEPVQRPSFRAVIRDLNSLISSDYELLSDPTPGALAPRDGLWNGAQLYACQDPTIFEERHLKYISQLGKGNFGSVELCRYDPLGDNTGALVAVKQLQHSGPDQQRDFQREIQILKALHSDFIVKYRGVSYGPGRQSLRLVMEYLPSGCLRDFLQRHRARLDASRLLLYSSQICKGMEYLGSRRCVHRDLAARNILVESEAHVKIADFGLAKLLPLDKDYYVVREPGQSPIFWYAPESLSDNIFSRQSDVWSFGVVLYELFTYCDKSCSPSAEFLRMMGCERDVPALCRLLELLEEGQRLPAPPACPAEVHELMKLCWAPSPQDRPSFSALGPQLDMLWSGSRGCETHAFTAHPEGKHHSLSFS
inactive: [1] 0.031 | [2] -0.051 | [3] -0.129 | [5] 0.254

HECW2 (UniProt Q9P2P5)
inactive: [3] -0.048 | [4] -0.093

INTS10 (UniProt Q9NVR2)
Chain of UniProt Q9NVR2 (Q9NVR2 whole entry, looked up): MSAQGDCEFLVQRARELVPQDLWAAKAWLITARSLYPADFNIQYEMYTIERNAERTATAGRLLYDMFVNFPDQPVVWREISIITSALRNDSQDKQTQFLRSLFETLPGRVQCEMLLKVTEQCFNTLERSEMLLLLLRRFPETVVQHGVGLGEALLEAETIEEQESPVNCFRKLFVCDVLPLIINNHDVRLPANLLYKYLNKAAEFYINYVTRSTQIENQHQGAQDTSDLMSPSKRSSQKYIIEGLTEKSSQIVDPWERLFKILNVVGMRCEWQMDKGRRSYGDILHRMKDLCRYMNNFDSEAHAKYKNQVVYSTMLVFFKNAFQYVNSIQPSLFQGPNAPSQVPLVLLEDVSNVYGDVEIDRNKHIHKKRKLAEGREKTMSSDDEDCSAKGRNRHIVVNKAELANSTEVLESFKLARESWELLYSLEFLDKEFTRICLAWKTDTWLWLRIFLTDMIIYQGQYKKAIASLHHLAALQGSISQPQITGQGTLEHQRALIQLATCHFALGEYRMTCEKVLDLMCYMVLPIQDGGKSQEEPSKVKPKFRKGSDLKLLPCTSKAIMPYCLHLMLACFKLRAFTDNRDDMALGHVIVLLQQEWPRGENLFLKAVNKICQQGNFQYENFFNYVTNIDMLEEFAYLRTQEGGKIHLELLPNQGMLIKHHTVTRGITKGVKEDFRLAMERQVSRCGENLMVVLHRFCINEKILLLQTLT
inactive: [1] -0.015 | [2] -0.057 | [3] 0.023 | [4] -0.077 | [5] -0.003

HOMER3 (UniProt Q9NSC5)
Chain of UniProt Q9NSC5 (Q9NSC5 whole entry, looked up): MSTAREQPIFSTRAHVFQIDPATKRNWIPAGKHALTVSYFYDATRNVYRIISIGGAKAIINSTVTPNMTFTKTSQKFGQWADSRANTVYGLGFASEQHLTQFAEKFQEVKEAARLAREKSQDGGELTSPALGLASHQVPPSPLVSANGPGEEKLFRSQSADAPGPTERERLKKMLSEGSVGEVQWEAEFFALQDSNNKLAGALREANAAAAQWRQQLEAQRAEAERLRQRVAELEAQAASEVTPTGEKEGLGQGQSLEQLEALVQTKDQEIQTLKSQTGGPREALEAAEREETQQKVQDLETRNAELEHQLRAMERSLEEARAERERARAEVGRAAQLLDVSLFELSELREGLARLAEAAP
inactive: [1] 0.072 | [2] -0.276 | [5] 0

GIPC3 (UniProt Q8TF64)
Chain of UniProt Q8TF64 (Q8TF64 whole entry, looked up): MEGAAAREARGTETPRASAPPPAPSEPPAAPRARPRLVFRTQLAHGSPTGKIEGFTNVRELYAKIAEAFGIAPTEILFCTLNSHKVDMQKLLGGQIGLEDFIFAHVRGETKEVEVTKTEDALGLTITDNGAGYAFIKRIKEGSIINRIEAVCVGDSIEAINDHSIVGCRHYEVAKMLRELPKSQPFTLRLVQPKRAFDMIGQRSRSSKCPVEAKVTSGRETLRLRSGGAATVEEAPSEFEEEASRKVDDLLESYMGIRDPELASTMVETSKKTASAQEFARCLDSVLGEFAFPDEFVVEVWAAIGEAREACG
inactive: [1] -0.002 | [2] 0.042 | [4] 0.013 | [5] -0.075
